# Only some compounds are listed: those with a hit (about 5.2% of all), similar ones and a draw of the others.
# Sfp PPTase inh = Sfp phosphopantetheinyl transferase inhibition; Q9F4F7; Potency, µM, for the others: largest response in the series, negative = inhibition, actives largely listed as inhibitors; hit rate 3.5% among 310,000; Biochemical Sfp PPTase activity, qHTS;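 also: the enzyme is Sfp with the accession as filed and its product quenches rhodamine fluorescence; potency is read from the fitted curve at half-maximal effect; 0% = enzyme reaction without inhibitor and -100% = no enzyme wells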
#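 Compounds were incubated with enzyme (final 15 nM) for 15 min at room temperature before substrate addition started the reaction. Fluorescence at 525 nm excitation, 598 nm emission was recorded immediately and after 30 minutes.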
# Tau FP inhib = inhibitors of human tau fibril formation; K18 P301L tau heparin fibrillization, Alexa594 FP, 6 h; Potency, µM (highest dose often 57.7 µM), for inactives: at the highest dose activity, negative = inhibition, usual class: inhibitors; hit rate 0.39% among 280,000; AID 1468; also: potency is read from the fitted curve at half-maximal effect; nearly all actives have a fitted effect of over 55% in size
# Target sequence (P10636 561-689 P618L limits assumed): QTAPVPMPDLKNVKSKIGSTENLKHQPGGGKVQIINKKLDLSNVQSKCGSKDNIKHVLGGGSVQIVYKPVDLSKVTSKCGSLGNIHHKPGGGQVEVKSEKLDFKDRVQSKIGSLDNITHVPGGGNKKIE
#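 K18 P301L tau (15 uM unlabeled/0.24 uM Alexa 594-labeled, final) + compound + heparin 20 uM final; 100 mM NaOAc pH 7; 6 hr 37 C; ThT 30 uM final added, 1 hr RT; FP ex 555/em 632 nm.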
# Tau ThT inhib = tau fibrillization inhibition (ThT binding); P10636; recombinant tau K18 P301L, heparin-induced fibrillization, ThT fluorescence; Potency, µM (top dose mostly 57.4 µM), for inactives: top-dose activity, negative = inhibition, most hits filed as inhibitors; hit rate 2.1% among 270,000; also: potency is read from the fitted curve at half-maximal effect; nearly all actives have a fitted effect of over 55% in size
#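 ThT emission at 510 nm, taken 1 hr after adding 30 uM dye, quantifies aggregates formed when 20 uM heparin acts on human tau K18 P301L for 6 hr at 37 C.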
# Tau fluor counter = counter-screen for tau fibril formation inhibitors; Potency, µM (doses to about 57.7 µM), for inactives: at the top dose activity change, negative = decrease; hit rate 0.93% among 280,000; tau K18 P301L Alexa594 fluorescence, heparin fibrillization; AID 1463; also: potency is read from the fitted curve at half-maximal effect; nearly all actives have a fitted effect of over 55% in size
#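 Human tau K18 P301L (15 uM unlabeled, 0.24 uM Alexa 594-labeled) in 100 mM sodium acetate pH 7 with 20 uM heparin, 6 hr at 37 C. ThT 30 uM added, 1 hr ambient; Alexa 594 FP and total fluorescence read at 555/632 nm.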
# Coupling enz = inhibits coupling enzyme system, counter-screen for aldolase hits; coupling enzyme system counterscreen, AmpLite Red fluorescence; activity change, negative = inhibition, % at 58.2 µM, hits read low; hit rate 0.67% among 290,000; AID 2472; in the data active = activity change below about -30%
#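 Counterscreen of the coupled detection system alone, without aldolase: glyceraldehyde-3-phosphate coupling enzymes plus AmpLite Red readout. Compounds at 57.5 uM final, 10 min RT preincubation, 20 min RT reaction, fluorescence 525/598 nm.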
# * hit, by the source's call; ? = inconclusive; nt = not tested or not shown; [ ] = remark or other dose. Unless noted, calls follow the shape of the dose curve; as a rule, active = well fitted curve in the direction sought with a large enough effect; inconclusive = small, poorly fitted or top-dose-only effect, or another doubt; inactive = no such curve, though single readings can be large; an effect the other way counts as inactive or inconclusive. Unless noted, % is scaled to controls: 0 for no effect and ±100 for the full control effect.
SMILES,Sfp PPTase inh,Tau FP inhib,Tau ThT inhib,Tau fluor counter,Coupling enz
Cc1c(Cl)cccc1NC(=O)c1oc2ccc(S(=O)(=O)N3CCCCCC3)cc2c1C,nt,0.9%,-1.2%,-6.8%,nt
O=[N+]([O-])c1cc2cccnc2c2ncccc12,4.7%,-2.8%,?,-6.6%,-5.9
CC1CCN(S(=O)(=O)c2ccc(NC(=O)Cn3nnc(-c4ccccc4F)n3)cc2)CC1,8.2%,7.94µM*,3.0%,?,-2.5
CCCCNC(=O)C1CCC(CNS(=O)(=O)c2ccc(Cl)cc2)CC1 (stereo not drawn),nt,4.1%,-7.5%,-3.3%,nt
CCCc1nc2c(sc3nc4c(cc32)COC(C)(C)C4)c(=O)n1CCN(C)C,10.7%,-1.6%,3.3%,0.4%,-0.1
Cc1cccc(NC(=O)C(C)OC(=O)c2ccccc2NS(=O)(=O)c2cc(C)c(C)c([N+](=O)[O-])c2)c1 (stereo not drawn),18.9%,7.0%,-13.6%,?,5.5
O=C(Nc1ccc(Cl)cc1)C1CCN(c2nc3ccccc3nc2C(F)(F)F)CC1,nt,-13.6%,4.7%,-8.2%,nt
CCOc1ccc(C(=S)N2CCN(C)CC2)cc1,14.1µM*,3.4%,-1.7%,-4.5%,0.2
O=C1C2=C(c3ccccc31)[N+](=O)C1CCCCC1N2[O-] (stereo not drawn),-13.9%,?,15.8µM*,-25.7%,-38.1*
COc1cccc(-c2nc(SCC(=O)NC3CCCC3)c(-c3ccccc3)[nH]2)c1,nt,?,-14.8%,25.1µM*[quencher],nt
Cc1ccc(CNC(=O)CSC2=Nc3ccccc3N=C(c3ccc(F)cc3)C2)cc1,nt,-10.1%,3.0%,-6.8%,nt
COc1ccc(NS(=O)(=O)c2cc(NC(=O)c3cccs3)ccc2N2CCCC2)cc1,20.7%,?,-12.4%,15.8µM*[quencher],-0.9
Cc1ccc(NC(=O)CCN2CCN(C/C=C/c3ccccc3)CC2)cc1C,89.1µM*,-7.9%,-8.0%,-13.9%,-1.8
COc1ccc(OCc2nnc(NC(=O)Nc3ccc(F)cc3)s2)cc1,-4.7%,10µM*,5.9%,-10.0%,-0.8
CC(C)(C)c1nnc(NC(=O)c2ccc(Cl)nc2)s1,8.8%,-0.6%,-3.2%,-4.7%,-36.3*
O=C(NCc1ccccc1)c1cnc(N2CCCCC2)c2ccccc12,nt,-7.9%,-15.1%,-20.9%,nt
O=C1/C(=C\c2cccs2)N=C(c2cccs2)N1Nc1ccccc1,9.1%,-17.7%,10µM*,?,3.1
CO/N=C(\Cn1ncc(N2CCCC2)c(Br)c1=O)c1ccc(Cl)cc1,89.1µM*,-8.9%,-12.3%,-8.7%,1.4
O=C(COc1ccc(F)cc1)Nc1ccc2c(c1)OCCO2,0.4%,nt,nt,nt,-0.2
COc1ccc(N/C=C2\CCc3ccccc3C2=O)cc1,56.2µM*,-14.7%,0.891µM*,28.2µM*[quencher],-39.2*
COc1ccccc1NCC(O)Cn1c2ccccc2c2ccccc21 (stereo not drawn),19.2%,?,?,10µM*[quencher],-4.6
O=C(Nc1nc2ccc(F)cc2s1)C1CCN(S(=O)(=O)c2cc([N+](=O)[O-])ccc2Cl)CC1,?,?,?,7.08µM*[quencher],-11.0
Cc1ccc(C2CC(c3ccccc3)=NN2C(=S)Nc2ccccc2)o1 (stereo not drawn),44.7µM*,4.0%,?,-11.8%,-4.6
CCN(CC)S(=O)(=O)c1ccc(C(=O)N2CC(=O)Nc3ccc(F)cc3C2c2ccccc2)cc1 (stereo not drawn),nt,0.8%,-5.2%,-12.5%,nt
CCOc1ccc(/C=C/C(=O)Nc2ccc3nc(N(CC)CC)cc(C)c3c2)cc1OC,nt,?,7.08µM*,?,nt
SMILES,Sfp PPTase inh,Tau FP inhib,Tau ThT inhib,Tau fluor counter,Coupling enz
COC(=O)c1[nH]c(C)c(/C(O)=C2\C(=O)C(=O)N(CCCN3CCOCC3)C2c2ccccn2)c1C (stereo not drawn),50.1µM*,-9.4%,?,-22.2%,-19.8
CCOC(=O)C(C#N)=C1CCN(Cc2ccccc2)CC1,11.3%,nt,nt,nt,0.8
C[C@H](Cc1nc2c(cnn2-c2ccccc2Cl)c(=O)[nH]1)C(F)(F)F,-21.1%,nt,nt,nt,-6.2
Cc1cc(C)c(NC(=O)c2cc(CN3CCOCC3)on2)c(C)c1,nt,0.0%,-7.2%,-1.8%,nt
O=C(CSc1nc2ccccc2[nH]1)c1ccc2c(c1)OCO2,?,7.4%,-13.8%,-2.2%,1.6
O=C1/C(=C/c2ccncc2)SC(=S)N1Cc1ccccc1,?,-0.8%,?,-24.1%,-3.4
Cc1ccc(-c2nc3c4ccccc4n(CC(=O)N4CCN(c5ccccc5F)CC4)c(=O)n3n2)cc1,nt,-7.1%,-0.4%,4.9%,nt
CCOCCCNC(=O)c1cc2c(s1)-c1ccccc1SC2,79.4µM*,nt,nt,nt,3.0
COc1ccc(-c2n[nH]c3c2cnc2ccc(F)cc23)cc1,nt,-2.3%,-6.5%,-1.3%,nt
O=C1Nc2cc(Cl)ccc2Oc2cc(Oc3ccccc3)ccc21,nt,-3.1%,-6.8%,-16.0%,nt
COc1cc(/C=C2\SC(=Nc3ccccc3OC)NC2=O)ccc1O,9.4%,nt,nt,nt,2.7
Cc1cc(/C=C2\SC(=S)NC2=O)c(C)n1-c1cccc(O)c1,?,14.4%,15.8µM*,?,0.3
O=C(Nc1ccc(CN2CCOCC2)cc1)c1ccc(-c2cc(Cl)ccc2Cl)o1,2.9%,?,-7.1%,?,1.9
COc1ccc2c3c(cccc13)N(C)N=C2C,-14.7%,?,7.08µM*,?,-4.6
COC(=O)c1sc(=S)n(-c2ccccc2OC)c1N,12.0%,0.8%,-15.3%,-16.1%,3.2
CNc1cc([N+](=O)[O-])ccc1N/C=C/C(=O)c1ccc2c(c1)OCO2,?,8.2%,3.55µM*,-26.8%,1.0
S=C(NCCc1ccccc1)Nc1cccc2cnccc12,50.1µM*,-10.7%,?,-12.6%,-36.3*
CN(C)c1nc(NS(=O)(=O)c2ccc(Cl)cc2)nc(N(C)C)n1,4.0%,-2.9%,1.6%,-0.7%,-32.4*
COc1ccc(NC(=O)c2cc(S(=O)(=O)Nc3ccc(OC)cc3)cs2)cc1,2.8%,?,-15.7%,12.6µM*[quencher],4.0
Cc1nc(NC(=O)c2ccc(Cl)cc2)sc1-c1csc(Nc2cccc(F)c2)n1,4.5%,?,7.08µM*,12.6µM*[quencher],-1.5
COC(=O)C1=C(C(=O)OC)[C@@H]2N(C)c3ccccc3[C@@]23C[C@@H](C(=O)OC)N(C(=O)CC(C)C)C3=N1,?,-2.8%[11.6 µM],-11.3%[11.5 µM],-22.0%[11.6 µM],-0.6
CCOc1ccc(-c2cc3c(=O)n(Cc4nc(-c5ccccc5OCC)oc4C)ccn3n2)cc1Cl,nt,1.6%,5.0%,0.5%,nt
Cc1ccc(-n2nc(C(=O)N3CCC(C)CC3)c(=O)n(C)c2=O)cc1,nt,-3.3%,-2.2%,-1.1%,nt
Oc1[nH]c2ccccc2c1N=Nc1nc2ccccc2s1,8.8%,6.6%,2µM*,?,5.7

# Source: PubChem BioAssay
